Assay results published in ChEMBL document CHEMBL4513216, “Probing the Open Global Health Chemical Diversity Library for Multistage-Active Starting Points for Next-Generation Antimalarials” (ACS Infect Dis, 2020).
About 2,700 (4%) of roughly 68,000 compounds showed an effect of 50% or more. The entries come from a sample that favours strong results as a whole.

Each compound was assayed on Plasmodium berghei (assay: Screen against P. berghei liver stage (PbLuc), transformed with Luciferase, at 2uM). Conditions: tested at 2 uM.
Format: functional, HepG2

SMILES	INHIBITION [%]
CN(C)S(=O)(=O)NC1CCCc2c1cnn2-c1ccc(C(C)(C)C)cc1 (stereo unspecified)	75.11
COc1cccc2c1ccn2CCNC(C)=O	-7.17
Cc1nc(CN2CCC3(CC2)CC(=O)N(C)c2ccccc23)cs1	9.8
Cc1cc(C(C)NC(=O)c2c[nH]c(=O)c(Cl)c2)c(C)o1 (stereo unspecified)	25.72
COc1ccc(C(=O)NS(=O)(=O)c2cccc(C#N)c2)cc1	66.2
CN(CCCNC(=O)NCc1ccncc1)CC(F)(F)F	21.71
Cc1cc(Cc2ccccc2C)cc(C2CCCNC2)n1 (stereo unspecified)	54.02
CC1CN(C)c2ccccc2N(C(=O)c2ccc(=O)n(C)c2)C1 (stereo unspecified)	15.47
CC(C)N(C)Cc1nnc2n1CCN(Cc1ccncc1)CC2	-2.32
Cc1cnn(C2CCCN(C(=O)c3ccccc3-n3cnnn3)C2)c1 (stereo unspecified)	-31.16
CC1CN(C(=O)C2(c3ccc(F)cc3F)CCOCC2)CCO1 (stereo unspecified)	20.14
CC(=O)N[C@@H](C)C(=O)NCc1cccnc1Oc1ccccc1F	-66.28
CCNC(=O)CCC(=O)NC(C)Cc1ccccc1Br (stereo unspecified)	-3.87
CN(C[C@H]1CN2CC[C@H]1C[C@@H]2CNC(=O)c1ccco1)c1ccccc1	65.7
CCn1nccc1CNc1nc(N)nc2c1nc(C)n2C	14.79
Cc1ncsc1CCN(C)Cc1ccc(CO)o1	36.28
CNC(=O)C1CCN(C(=O)c2cccn2Cc2cccs2)CC1	56.67
Cc1nc(CN2CCCC2c2noc(C3CC3)n2)nc2ccccc12 (stereo unspecified)	22.29
Cc1cccnc1NC(=O)c1ccc(-n2cncn2)nn1	9.92
CNC(=O)c1n[nH]c2c1C(c1cccc3c1OC(C)(C)C3)CC(=O)N2 (stereo unspecified)	48.21
CN1CCCN(C(=O)c2cnc(Cc3c(Cl)cccc3Cl)nc2O)CC1	-116.99
COc1c(CNCCNC(=O)c2ccc(C)c(F)c2)c(C)nn1C	-45.21

SMILES	INHIBITION [%]
O=C(CNC(=O)c1ccccc1I)NCc1ccccc1F	-20.75
CCc1nc(C)c(CN2CCN(c3ncnc4scc(C)c34)CC2)[nH]1	-33.43
CC(C)(C#N)CCCS(=O)(=O)c1nccn1-c1cccc(F)c1	19.33
CC(C)[C@@H]1CN(C(=O)CN(C)Cc2ccc(F)cc2)C[C@H]1C(=O)O	72.49
CC(C)c1cc2c(s1)NC(c1ccccc1)NC2=O (stereo unspecified)	51.76
COc1cc(F)c(S(=O)(=O)N2CCN(C)Cc3ccccc32)cc1OC	-50.8
CC(C)(C)OC(=O)N1CC(CC(=O)NCc2ccsc2)C1	2.9
CCN(CC)C(=O)c1ccc(Cl)c(NC(=O)c2cnc(C)cn2)c1	20.71
Cc1ccc(C(=O)N2CC[C@H]3[C@H]2CCN3CC2CCOCC2)cc1F	-4.54
COc1ccccc1C1(CNc2ccnc(C(=O)N(C)C)c2)CC1	67.44
Cn1c(=NC(=O)CSCC(=O)Nc2nccs2)sc2ccccc21	-29.3
O=C(N[C@@H]1CCC[C@@H](N2CCOCC2)[C@@H]1O)c1cc2ccccc2[nH]1	8.26
CC(C(=O)N1CCOCC1)n1cc(Br)cn1 (stereo unspecified)	15.05
CN(C)CC(=O)N1CCc2sc(C(=O)N3CCN(C)CC3)cc21	34.93
Cc1cc(C)nc(NC(C)Cc2cnccn2)n1 (stereo unspecified)	4.42
CS(=O)(=O)CCOCCNc1ccc2ccc(F)cc2n1	35.63
CCc1nnc(CN2CCC(C3CCCCCN3C(C)=O)CC2)o1 (stereo unspecified)	-5.58
Cc1cc(C(=O)N2CCc3nc(C4CCCN4)ncc3C2)cs1 (stereo unspecified)	40.31
CC(C)c1noc(CS(=O)(=O)CC(=O)NCc2cccs2)n1	20.74
COCCC(=O)N[C@H]1CC[C@H](Nc2nccc(-c3ccncc3)n2)C1	24.51
CCc1cccc(OCC(=O)NC(C)c2nnc3n2CCC3)c1 (stereo unspecified)	0.31
Cc1cccc(NCc2ncc(C(C)(C)C)o2)c1	75.37

SMILES	INHIBITION [%]
CN(Cc1cc(Br)cn1C)C(=O)c1cscn1	30.06
Cc1cccc(N2CCC3(CCCN3Cc3cn(C)nc3C)CC2)n1	50.32
COCc1csc(NC(=O)NCc2ccsc2)n1	-21.99
Cc1ccc(CNC(=O)c2ccc(S(=O)(=O)N3C[C@H]4C[C@@H]3CN4)cc2)o1	44.86
CC(=O)N1CCC(C(=O)NCCN2CCC(C)CC2)CC1	44.99
Cc1cc(C(N)=O)nc(C2(C)CCCN2Cc2cnn(C)c2C)n1 (stereo unspecified)	40.31
CCc1nn(C)c2[nH]nc(NC(=O)c3cccnc3OCC(C)C)c12	5.94
CC(C)(Cn1cnc(-c2ccccc2)c1-c1ccco1)N1CCOCC1	-9.41
Cc1ccc(-n2ncc3c2CCCC3N)cc1C (stereo unspecified)	-13.35
CC(C)[C@@H]1CN(CC(=O)NCc2ccco2)C[C@H]1NS(=O)(=O)N(C)C	-30.53
Cc1ccc(CN2C[C@@H]3C[C@H](C(=O)NCC4CC4)N(C)[C@@H]3C2)o1	21.06
Fc1ccc2nc([C@H]3CCNC3)[nH]c2c1	-11.34
O=C(c1ccc(O)nc1)N1CCN(C(=O)c2ccc(F)cc2F)CC1	19.06
COc1ccc(-c2nnc(SC(C)C(=O)NCC(C)C)[nH]2)c(OC)c1 (stereo unspecified)	59.18
COc1ccc(CNC(=O)N2CCC(Cc3cnn(C)c3)C2)cc1C (stereo unspecified)	20.28
O=S(=O)(c1c(Cl)nc2sccn12)N1CCCC2(CCNC2)C1 (stereo unspecified)	12.83
Cc1cc(NCCc2nnc(N)s2)nc(-c2ccccc2)n1	7.02
Cn1nc(CN2CCOCC2)c2c1CN(Cc1ccsc1)C2	57.85
O=C1NCCCCC1NS(=O)(=O)N1CCCCCC1 (stereo unspecified)	-4.89
O=c1cc(N2CCNCC2)cnn1Cc1noc(C2CCCC2)n1	41.84
CC1c2ncc(Cn3cncn3)n2CCN1C(=O)Cc1cccs1 (stereo unspecified)	28.77
COc1ccccc1CN(C)C(=O)CN1CC(n2nc(C)cc2C)C1	18.15
